In PubChem BioAssay (Tox21) one finds outcome and Potency data, which are given here for eight compounds.

Values joined by “and” are separate entries in the source; they are usually repeats but may differ in a detail not shown here. Equal entries are not always repeated. Results filed as inconclusive are left out. Active and inactive are the calls of the source. Unless noted, calls follow the shape of the dose curve; as a rule, active = well fitted curve in the direction sought with a large enough effect in the repeat runs; inconclusive = weak or mixed curves; inactive = no such curve, though single readings can be large; an effect the other way counts as inactive or inconclusive.

Assay [1] is described as follows: qHTS assay to test for compound auto fluorescence at 535 nm (green) in HEK293 cells (AID 720680). A general note: In qHTS, concentration-response curves come from the screen itself.
A short description of assay [2]: qHTS assay to test for compound auto fluorescence at 460 nm (blue) in HEK293 cell free culture (AID 720681). Summed up: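 Test compounds were pinned into cell-free culture medium (DMEM with 10% FBS) and fluorescence was read directly at Ex/Em 405/460 nm. Signals were expressed as fluorescence equivalents of triamterene, with DMSO vehicle as control.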
The nature of assay [3]: qHTS assay to test for compound auto fluorescence at 535 nm (green) in HEK293 cell free culture (AID 720682). Summed up:
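No cells present: wells hold DMEM supplemented with 10% FBS, into which compound or vehicle is pinned. Green emission is then recorded (485 nm excitation, 535 nm emission) and scaled to fluorescein.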

The nature of assay [4]: qHTS assay to test for compound auto fluorescence at 590 nm (red) in HEK293 cell free culture (AID 720683). A digest of the protocol:
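Tox21 10K library compounds were pinned into cell-free DMEM with 10% FBS and fluorescence was read at excitation 540 nm. Activity is expressed as Rose Bengal sodium equivalency.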

A short description of assay [5]: qHTS assay to test for compound auto fluorescence at 590 nm (red) in HepG2 cell free culture (AID 720684). A digest of the protocol: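 Measured in medium alone (MEM containing 10% FBS) following pintool addition of compound; emission at 590 nm with 540 nm excitation, referenced to Rose Bengal sodium.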
A short description of assay [6]: qHTS assay to test for compound auto fluorescence at 535 nm (green) in HepG2 cell free culture (AID 720686).
Assay [7] is described as follows: qHTS assay to test for compound auto fluorescence at 460 nm (blue) in HepG2 cells (AID 720687). A digest of the protocol:
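Cells (2,000/well in MEM with 10% FBS) attached overnight at 37 C, then were exposed to compound or DMSO for 1 hr at 37 C, 5% CO2. Fluorescence read at Ex/Em 405/460 nm, expressed as triamterene-equivalent signal.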

For assay [8], the target named is Glucocorticoid receptor (Homo sapiens) (UniProt P04150). As to the kind of experiment: qHTS assay to identify small molecule agonists of the glucocorticoid receptor (GR) signaling pathway (AID 720691; active = well fitted activation curve with a large enough effect in the signal ratio in the repeat runs, not every such curve was filed as active; the % refers to the signal ratio). Conditions: GR-bla HeLa, beta-lactamase reporter ratio, 18 h; activation: at 62.4 µM (top of the series). A digest of the protocol: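 Beta-lactamase reporter activity, read as fluorescence intensity, was measured in GR-bla HeLa cells exposed to compounds for 18 h at 37 C and then loaded with LiveBLAzer B/G FRET substrate for 2 h at room temperature.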

Assay [9] can be described thus: qHTS assay to identify small molecule antagonists of the glucocorticoid receptor (GR) signaling pathway - cell viability counter screen (AID 720693). Also: nearly all actives have a fitted effect of over 55% in size.
Assay [10] in a line: qHTS assay for identifying genotoxic compounds that show differential cytotoxicity against isogenic chicken DT40 cell lines with known DNA damage response pathways - wild type cell line (AID 743012). Also: nearly all actives have a fitted effect of over 60% in size. Also: potency is read from the fitted curve at half-maximal effect. A digest of the protocol: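 Quantitative HTS on parental DT40 cells: 40 h compound treatment at 37 C/5% CO2, with viability then determined by CellTiter-Glo luminescence. Values serve as the DNA repair-proficient reference for differential cytotoxicity.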

A short description of assay [11]: qHTS assay for identifying genotoxic compounds that show differential cytotoxicity against isogenic chicken DT40 cell lines with known DNA damage response pathways - Rad54/Ku70 mutant cell line (AID 743015). Also: nearly all actives have a fitted effect of over 60% in size. Also: potency is read from the fitted curve at half-maximal effect.
A short description of assay [12]: qHTS assay to identify small molecule antagonists of the androgen receptor (AR) signaling pathway - cell viability counter screen (AID 743033; also: nearly all actives have a fitted effect of over 45% in size).
Assay [13] can be described thus: qHTS assay to identify small molecule antagonists of the androgen receptor (AR) signaling pathway using the MDA cell line - cell viability counter screen (AID 743041; also: nearly all actives have a fitted effect of over 45% in size). A digest of the protocol: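 Viability counter screen run alongside the AR antagonist reporter: cells seeded 5 h before compound, R1881 added, 16 h incubation at 37C without CO2, fluorescent CellTiter-Fluor signal quantified.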

Assay [14] is described as follows: qHTS assay to test for compound auto fluorescence at 460 nm (blue) in HepG2 cell free culture (AID 720685). Summed up: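 Compound (23 nL) or DMSO pinned into cell-free MEM with 10% FBS; blue fluorescence read at 405/460 nm excitation/emission, expressed as auto-fluorescence equivalency to triamterene.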
Assay [15] is described as follows: qHTS assay for identifying genotoxic compounds that show differential cytotoxicity against isogenic chicken DT40 cell lines with known DNA damage response pathways - Rev3 mutant cell line (AID 743014). Also: nearly all actives have a fitted effect of over 55% in size. Also: potency is read from the fitted curve at half-maximal effect.
For assay [16], the target named is Androgen receptor (Homo sapiens) (UniProt P10275). As to the kind of experiment: qHTS assay to identify small molecule agonists of the androgen receptor (AR) signaling pathway using the MDA cell line (AID 743040; also: nearly all actives have a fitted effect of over 20% in size). A digest of the protocol:
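Luminescence from ONE-Glo, read after 30 min at room temperature, reflects MMTV-driven luciferase in MDA-kb2 cells (AR- and GR-responsive). Treatment lasted 16 h at 37C, 0% CO2.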

Assay [17] has the same target. As to the kind of experiment: qHTS assay to identify small molecule antagonists of the androgen receptor (AR) signaling pathway using the MDA cell line (AID 743042; also: nearly all actives have a fitted effect of over 55% in size; also: potency is read from the fitted curve at half-maximal effect). A digest of the protocol: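 MDA-kb2 cells (human breast carcinoma, stably carrying an MMTV-luciferase reporter responsive to AR and GR) were plated at 3,000 cells/well and preincubated 5 hr at 37C, then given compound plus R1881 agonist for 16 h. ONE-Glo luminescence was read.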

The target of assay [18] is Glucocorticoid receptor (Homo sapiens) (UniProt P04150). As to the kind of experiment: qHTS assay to identify small molecule antagonists of the glucocorticoid receptor (GR) signaling pathway (AID 720692; active = well fitted inhibition curve with a large enough effect in the signal ratio in the repeat runs, not every such curve was filed as active; the % refers to the signal ratio). Summed up: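 Fluorescence from cleaved LiveBLAzer B/G FRET substrate reports GRE-driven beta-lactamase in HeLa cells; compounds are tested against 5 nM dexamethasone (final) over 18 h at 37 C, substrate incubation 2 h at room temperature.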

Assay [19] addresses Androgen receptor (Homo sapiens) (UniProt P10275). As to the kind of experiment: qHTS assay to identify small molecule antagonists of the androgen receptor (AR) signaling pathway (AID 743035; active = well fitted inhibition curve with a large enough effect in the signal ratio in the repeat runs, not every such curve was filed as active; the % refers to the signal ratio). Summed up:
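Cell line: GeneBLAzer AR-UAS-bla GripTite (HEK293). Stimulus: R1881 added after compound. Exposure: 16 h, 37C, 5% CO2. Readout: LiveBLAzer B/G FRET fluorescence after 2 h at room temperature.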

Assay [20] shares this target. As to the kind of experiment: qHTS assay to identify small molecule agonists of the androgen receptor (AR) signaling pathway (AID 743036; active = well fitted activation curve with a large enough effect in the signal ratio in the repeat runs, with a control signal flat, not every such curve was filed as active; the % refers to the signal ratio). Summed up:
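Quantitative HTS of the Tox21 10K library in HEK293 cells bearing a stably integrated UAS-controlled beta-lactamase reporter. Compound exposure lasted 16 h at 37C. Reporter activity was detected by FRET substrate fluorescence after 2 h at room temperature.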

Sequence of Glucocorticoid receptor (Homo sapiens) (P04150 whole entry, looked up): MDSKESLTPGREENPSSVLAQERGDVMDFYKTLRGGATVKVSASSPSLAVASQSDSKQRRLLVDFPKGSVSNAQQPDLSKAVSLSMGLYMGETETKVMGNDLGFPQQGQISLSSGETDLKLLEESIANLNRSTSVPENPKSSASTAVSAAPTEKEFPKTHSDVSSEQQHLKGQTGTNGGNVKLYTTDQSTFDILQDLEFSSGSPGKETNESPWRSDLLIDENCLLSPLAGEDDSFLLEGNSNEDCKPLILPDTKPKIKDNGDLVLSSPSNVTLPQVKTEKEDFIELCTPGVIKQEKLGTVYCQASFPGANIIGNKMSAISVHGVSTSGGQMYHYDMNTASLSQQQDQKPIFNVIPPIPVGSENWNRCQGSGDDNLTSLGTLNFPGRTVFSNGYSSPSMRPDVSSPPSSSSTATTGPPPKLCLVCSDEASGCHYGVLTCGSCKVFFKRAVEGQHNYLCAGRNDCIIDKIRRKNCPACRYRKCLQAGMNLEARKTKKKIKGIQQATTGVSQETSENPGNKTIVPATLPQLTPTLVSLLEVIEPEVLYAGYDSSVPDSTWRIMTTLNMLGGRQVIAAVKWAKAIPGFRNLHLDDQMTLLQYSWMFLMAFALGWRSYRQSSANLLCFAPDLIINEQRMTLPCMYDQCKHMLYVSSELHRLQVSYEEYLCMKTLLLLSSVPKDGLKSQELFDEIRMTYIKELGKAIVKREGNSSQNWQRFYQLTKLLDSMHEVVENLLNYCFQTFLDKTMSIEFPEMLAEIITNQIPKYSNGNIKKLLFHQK
Sequence of Androgen receptor (Homo sapiens) (P10275 whole entry, looked up): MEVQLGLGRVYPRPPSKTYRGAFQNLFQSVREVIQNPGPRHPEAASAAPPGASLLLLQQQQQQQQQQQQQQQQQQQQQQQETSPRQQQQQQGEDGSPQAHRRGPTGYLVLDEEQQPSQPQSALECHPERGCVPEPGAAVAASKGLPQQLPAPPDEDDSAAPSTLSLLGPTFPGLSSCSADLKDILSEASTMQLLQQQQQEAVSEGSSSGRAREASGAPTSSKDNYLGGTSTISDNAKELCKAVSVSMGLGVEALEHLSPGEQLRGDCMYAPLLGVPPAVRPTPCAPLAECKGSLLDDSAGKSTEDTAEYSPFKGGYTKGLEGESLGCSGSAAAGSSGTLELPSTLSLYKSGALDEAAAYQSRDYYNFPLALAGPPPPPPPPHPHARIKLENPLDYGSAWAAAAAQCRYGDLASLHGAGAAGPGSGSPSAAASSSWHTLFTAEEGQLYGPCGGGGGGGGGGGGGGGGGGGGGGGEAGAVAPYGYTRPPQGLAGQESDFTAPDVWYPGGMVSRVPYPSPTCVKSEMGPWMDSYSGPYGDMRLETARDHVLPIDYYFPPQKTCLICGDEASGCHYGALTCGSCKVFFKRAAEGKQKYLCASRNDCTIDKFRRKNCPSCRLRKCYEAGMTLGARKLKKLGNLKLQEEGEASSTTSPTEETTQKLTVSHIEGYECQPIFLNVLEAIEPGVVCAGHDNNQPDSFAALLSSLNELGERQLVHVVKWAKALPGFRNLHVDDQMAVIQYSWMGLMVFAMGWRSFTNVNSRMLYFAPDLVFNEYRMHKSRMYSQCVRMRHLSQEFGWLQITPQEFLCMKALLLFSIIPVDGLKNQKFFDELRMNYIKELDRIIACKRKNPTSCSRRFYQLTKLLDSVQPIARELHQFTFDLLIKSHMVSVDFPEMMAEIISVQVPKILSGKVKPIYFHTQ

As for `O=C(O)c1ccc(NC2OC[C@@H](O)[C@H](O)[C@H]2O)cc1` (stereo partly drawn), the call in [1], in [3], in assay [4] and in [5] was inactive. Besides, the Potency result in [2], in [6], in assay [7], in assay [8], in assay [9] and in [10] was “inactive” each time. Besides, the Potency entry in assay [11], in assay [12] and in assay [13] was “inactive” throughout.

Take `CN1CCN(CCCN2c3ccccc3Sc3ccc(C(F)(F)F)cc32)CC1`: the result in assay [1], in [3], in assay [4] and in assay [5] was inactive. Also, the Potency result in [2], in assay [14] and in [6] was “inactive” each time. Further, the Potency in assay [10] was 5.31 µM (active); in assay [15] it was 2.11 µM (active); in assay [11], 5.31 µM (active).

As for `COc1cccc2c1[C@@H]1CN(CCCCn3c(=O)[nH]c4c(sc5ncc(-c6ccccc6)nc54)c3=O)C[C@@H]1CO2`, the compound was classed as inactive in assay [1], in [3], in [4] and in assay [5]. Also, the Potency entry in assay [2], in assay [6], in assay [7], in [9] and in assay [16] was “inactive” in each case. The Potency is 18.8 µM (active) in assay [15], 11.9 µM (active) in assay [11] and 29.8 µM (active) in [17].

As for `CCC(=O)OC(OP(=O)(CCCCc1ccccc1)CC(=O)N1C[C@H](C2CCCCC2)C[C@H]1C(=O)O)C(C)C` (stereo partly drawn), the result in assay [1], in assay [3], in assay [4] and in assay [5] was inactive. The Potency entry in [2], in assay [6], in assay [7], in assay [8], in [9] and in assay [10] was “inactive” throughout. In addition, the Potency result in [11], in assay [12] and in assay [13] was “inactive” throughout.

Consider `O=C1C2CC3CC1CC(O)(C3)C2`, for which the compound was classed as inactive in assay [1], in assay [3], in [4] and in assay [5]. For the same compound, the Potency entry in assay [2], in assay [6], in assay [7], in assay [8], in assay [18] and in assay [9] was “inactive” each time. Also, the Potency result in [10], in [15], in [11], in [12], in assay [19] and in assay [20] was “inactive” throughout. The Potency result in assay [16], in assay [13] and in assay [17] was “inactive” in each case.

Take `CC(C)=CCC/C(C)=C/CC/C(C)=C/CC/C(C)=C/CC1=C(C)C(=O)c2ccccc2C1=O`: the result in assay [1], in [3], in assay [4] and in [5] was inactive. The Potency entry in assay [2], in assay [6], in assay [7], in assay [9], in assay [12] and in assay [13] was “inactive” in each case. For the same compound, the Potency in [10] is 29.8 µM (active) and 10.6 µM (active).

As to `CCOc1ccc(NC(=S)Nc2ccc(OCC)cc2)cc1`, the result in assay [1], in [3], in assay [4] and in assay [5] was inactive. Also, the Potency entry in assay [2], in assay [14], in assay [6], in assay [9], in assay [10] and in assay [15] was “inactive” each time. In addition, the Potency result in [12] and in assay [13] was “inactive” in each case.

For `Cc1cc(=O)c(C(=O)N[C@@H](C(=O)N[C@@H]2C(=O)N3C(C(=O)O)=C(CSc4nnnn4C)CS[C@H]23)c2ccc(O)cc2)c[nH]1`, the result in [1], in assay [3] and in assay [4] was inactive. The Potency result in assay [2], in assay [14], in assay [6], in [8], in assay [18] and in assay [9] was “inactive” in each case. Besides, the Potency result in assay [10], in assay [15], in assay [11], in [12], in [19] and in assay [20] was “inactive” in each case. Besides, the Potency entry in [16], in [13] and in assay [17] was “inactive” each time.
